# Assay results published in PubChem BioAssay (NCI).
# About 79,000 compounds went through this panel and 15% of them were active in at least one assay; those are over-represented in the sample as a whole. Values without a mark were called inactive. The source made the active and inactive calls. No stated cut-off is given here; in the data, active means growth inhibition above about 70%; inactive means the rest.
# Legend:
# [1] = NCI Yeast Anticancer Drug Screen. Data for the rad52 strain (AID 147);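 further: 0% = growth of vehicle-treated control cultures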; settings: S. cerevisiae rad52 mutant growth inhibition, stronger effect = higher value
# In short: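 DNA repair-defective yeast; compound exposure; growth scored against vehicle controls.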
# [2] = NCI Yeast Anticancer Drug Screen. Data for the wt1 strain (AID 149);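 further: 0% = growth of vehicle-treated wt1 cultures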; settings: S. cerevisiae wt1 strain (SPY 50644) growth inhibition, stronger effect = higher value
# In short: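 Yeast wt1 strain exposed to compounds; growth inhibition measured relative to vehicle-treated controls.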
# [3] = NCI Yeast Anticancer Drug Screen. Data for the rad50EPP+ strain (AID 151);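 further: 0% = growth of vehicle-treated control cultures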; settings: S. cerevisiae rad50 mutant strain, stronger effect = higher value
# In short: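 rad50EPP+ yeast treated with test compounds. Readout: growth vs vehicle control.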
# [4] = NCI Yeast Anticancer Drug Screen. Data for the mgt1 strain (AID 153); settings: S. cerevisiae mgt1 mutant growth inhibition, stronger effect = higher value
# In short: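 Growth inhibition relative to vehicle controls was scored for the mgt1 yeast strain after compound exposure.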
# [5] = NCI Yeast Anticancer Drug Screen. Data for the rad50 strain (AID 155);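 further: 0% = growth of vehicle-only cultures of the same strain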; settings: S. cerevisiae rad50 strain growth inhibition, stronger effect = higher value
# In short: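 Yeast carrying a defined DNA repair defect were exposed to test compounds, and growth was compared with vehicle-treated controls to give percent inhibition.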
# [6] = NCI Yeast Anticancer Drug Screen. Data for the mec2-1 strain (AID 157); settings: S. cerevisiae mec2-1 strain, stronger effect = higher value
# In short: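 Growth inhibition is read against vehicle-treated controls after compound exposure of the mec2-1 yeast strain, which is defective in DNA damage repair or cell cycle control.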
# [7] = NCI Yeast Anticancer Drug Screen. Data for the rad14 strain (AID 159);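 further: 0% = growth of vehicle-treated control cultures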; settings: S. cerevisiae rad14 strain growth inhibition, stronger effect = higher value
# In short: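 Yeast cells carrying a defined DNA-repair defect were exposed to compounds, and growth inhibition was calculated relative to vehicle-treated control cultures.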
# [8] = NCI Yeast Anticancer Drug Screen. Data for the sgs1 mgt1 strain (AID 161);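 further: 0% = growth of cultures given vehicle only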; settings: S. cerevisiae sgs1 mgt1 strain, stronger effect = higher value
# In short: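 Percent growth inhibition was derived by comparing compound-exposed mutant yeast with vehicle-exposed cultures. The strain carries alterations in DNA damage repair.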
# [9] = NCI Yeast Anticancer Drug Screen. Data for the CLN2oe strain (AID 163);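 further: 0% = growth of vehicle-only control cultures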; settings: S. cerevisiae CLN2oe strain, stronger effect = higher value
# In short: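 Compound-treated yeast; growth vs vehicle ctrl = % inhibition. Genetically altered strain (cell-cycle control).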
# [10] = NCI Yeast Anticancer Drug Screen. Data for the cln2 rad14 strain (AID 165);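 further: 0% = growth equal to vehicle treated cultures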; settings: S. cerevisiae cln2 rad14 strain, stronger effect = higher value
# In short: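 Growth inhibition, relative to vehicle-treated controls, is the read-out. The test organism is a yeast strain with defined genetic alterations, cln2 rad14.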
# [11] = NCI Yeast Anticancer Drug Screen. Data for the bub3 strain (AID 167); settings: S. cerevisiae bub3 mutant strain, stronger effect = higher value
# In short: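 Compounds were applied to a genetically altered yeast strain carrying a cell-cycle control defect. Growth inhibition was scored against vehicle-treated controls.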
# [12] = NCI Yeast Anticancer Drug Screen. Data for the wt2 strain (AID 169);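 further: 0% = growth of vehicle-treated yeast cultures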; settings: S. cerevisiae wt2 strain growth inhibition, stronger effect = higher value
# In short: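 Compound exposure of yeast; growth compared with vehicle controls; inhibition reported.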
# [13] = NCI Yeast Anticancer Drug Screen. Data for the mlh1 strain (AID 171);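 further: 0% = growth of vehicle-treated control cultures of the same strain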; settings: S. cerevisiae mlh1 strain growth inhibition, stronger effect = higher value
# In short: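 Compounds are applied to a genetically altered yeast strain, and its growth is compared with that of vehicle-treated cultures to give percent inhibition.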
# [14] = NCI Yeast Anticancer Drug Screen. Data for the sgs1 strain (AID 173);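 further: 0% = growth of vehicle-only control cultures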; settings: S. cerevisiae sgs1 mutant, stronger effect = higher value
# In short: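 Compounds applied to genetically altered yeast; growth compared with vehicle-treated cultures to give % inhibition.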
# [15] = NCI Yeast Anticancer Drug Screen. Data for the mlh1 rad18 strain (AID 175); settings: S. cerevisiae mlh1 rad18 strain growth inhibition, stronger effect = higher value
# In short: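 Cells of a genetically altered yeast strain, deficient in DNA damage repair, were treated with compound. Their growth was then compared with that of vehicle-treated cultures to give inhibition.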
# [16] = NCI Yeast Anticancer Drug Screen. Data for the rad18 strain (AID 177); settings: S. cerevisiae rad18 mutant growth inhibition, stronger effect = higher value
# In short: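 Compounds are applied to a repair-deficient yeast strain, and growth is compared with that of vehicle-treated cultures to give percent inhibition.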
# [17] = at 5.0 µM (retest, dose inferred, filed as 0.5)
# [18] = at 50.0 µM (retest, dose inferred, filed as 5.0)
smiles,measurement,setting,value
CC1CCN(CCC(=O)c2ccc([N+](=O)[O-])cc2)CC1,growth inhibition,[1]; at 1.2 µM,9%
same,growth inhibition,[1]; at 3.7 µM,1%
same,growth inhibition,[1]; at 11.0 µM,8%
same,growth inhibition,[1]; at 33.0 µM,34%
same,growth inhibition,[1]; at 100.0 µM,40%
same,growth inhibition,[2]; at 1.2 µM,-1%
same,growth inhibition,[2]; at 3.7 µM,-1%
same,growth inhibition,[2]; at 11.0 µM,1%
same,growth inhibition,[2]; at 33.0 µM,0%
same,growth inhibition,[2]; at 100.0 µM,7%
same,growth inhibition,[3]; at 1.2 µM,1%
same,growth inhibition,[3]; at 3.7 µM,1%
same,growth inhibition,[3]; at 11.0 µM,3%
same,growth inhibition,[3]; at 33.0 µM,15%
same,growth inhibition,[3]; at 100.0 µM,19%
same,growth inhibition,[4]; at 1.2 µM,-4%
same,growth inhibition,[4]; at 3.7 µM,3%
same,growth inhibition,[4]; at 11.0 µM,6%
same,growth inhibition,[4]; at 33.0 µM,21%
same,growth inhibition,[4]; at 100.0 µM,38%
same,growth inhibition,[5]; at 1.2 µM,9%
same,growth inhibition,[5]; at 3.7 µM,13%
same,growth inhibition,[5]; [17],6%
same,growth inhibition,[5]; at 11.0 µM,15%
same,growth inhibition,[5]; at 33.0 µM,37%
same,growth inhibition,[5]; [18],31%
same,growth inhibition,[5]; at 50.0 µM,63.5%
same,growth inhibition,[5]; at 100.0 µM,48%
same,growth inhibition,[6]; at 1.2 µM,-1%
same,growth inhibition,[6]; at 3.7 µM,2%
same,growth inhibition,[6]; [17],4%
same,growth inhibition,[6]; at 11.0 µM,1%
same,growth inhibition,[6]; at 33.0 µM,0%
same,growth inhibition,[6]; [18],69%
same,growth inhibition,[6]; at 50.0 µM,14.5%
same,growth inhibition,[6]; at 100.0 µM,14%
same,growth inhibition,[7]; at 1.2 µM,14%
same,growth inhibition,[7]; at 3.7 µM,25%
same,growth inhibition,[7]; at 11.0 µM,34%
same,growth inhibition,[7]; at 33.0 µM,36%
same,growth inhibition,[7]; at 100.0 µM,45%
same,growth inhibition,[8]; [17],7%
same,growth inhibition,[8]; [18],68%
same,growth inhibition,[8]; at 50.0 µM,68.5%
same,growth inhibition,[9]; at 1.2 µM,2%
same,growth inhibition,[9]; at 3.7 µM,5%
same,growth inhibition,[9]; at 11.0 µM,15%
same,growth inhibition,[9]; at 33.0 µM,30%
same,growth inhibition,[9]; at 100.0 µM,40%
same,growth inhibition,[10]; [17],8%
same,growth inhibition,[10]; [18],34%
same,growth inhibition,[10]; at 50.0 µM,31.2%
same,growth inhibition,[11]; at 1.2 µM,-2%
same,growth inhibition,[11]; at 3.7 µM,2%
same,growth inhibition,[11]; [17],7%
same,growth inhibition,[11]; at 11.0 µM,6%
same,growth inhibition,[11]; at 33.0 µM,18%
same,growth inhibition,[11]; [18],65%
same,growth inhibition,[11]; at 50.0 µM,89.6% (active)
same,growth inhibition,[11]; at 100.0 µM,31%
same,growth inhibition,[12]; at 1.2 µM,-6%
same,growth inhibition,[12]; at 3.7 µM,-2%
same,growth inhibition,[12]; at 11.0 µM,3%
same,growth inhibition,[12]; at 33.0 µM,1%
same,growth inhibition,[12]; at 100.0 µM,16%
same,growth inhibition,[13]; at 1.2 µM,1%
same,growth inhibition,[13]; at 3.7 µM,7%
same,growth inhibition,[13]; at 11.0 µM,9%
same,growth inhibition,[13]; at 33.0 µM,30%
same,growth inhibition,[13]; at 100.0 µM,39%
same,growth inhibition,[14]; at 1.2 µM,2%
same,growth inhibition,[14]; at 3.7 µM,16%
same,growth inhibition,[14]; at 11.0 µM,25%
same,growth inhibition,[14]; at 33.0 µM,46%
same,growth inhibition,[14]; at 100.0 µM,54%
same,growth inhibition,[15]; [17],7%
same,growth inhibition,[15]; [18],62%
same,growth inhibition,[15]; at 50.0 µM,40.4%
same,growth inhibition,[16]; at 1.2 µM,6%
same,growth inhibition,[16]; at 3.7 µM,16%
same,growth inhibition,[16]; at 11.0 µM,23%
same,growth inhibition,[16]; at 33.0 µM,20%
same,growth inhibition,[16]; at 100.0 µM,31%
Cc1cc2nc3ccccc3n2c2ccccc12,growth inhibition,[1]; at 1.2 µM,-33%
same,growth inhibition,[1]; at 3.7 µM,-33%
same,growth inhibition,[1]; at 11.0 µM,-56%
same,growth inhibition,[1]; at 33.0 µM,-11%
same,growth inhibition,[1]; at 100.0 µM,41%
same,growth inhibition,[2]; at 1.2 µM,-53%
same,growth inhibition,[2]; at 3.7 µM,-48%
same,growth inhibition,[2]; at 11.0 µM,-39%
same,growth inhibition,[2]; at 33.0 µM,-31%
same,growth inhibition,[2]; at 100.0 µM,-8%
same,growth inhibition,[3]; at 1.2 µM,-49%
same,growth inhibition,[3]; at 3.7 µM,-24%
same,growth inhibition,[3]; at 11.0 µM,-21%
same,growth inhibition,[3]; at 33.0 µM,28%
same,growth inhibition,[3]; at 100.0 µM,63%
same,growth inhibition,[4]; at 1.2 µM,-25%
same,growth inhibition,[4]; at 3.7 µM,4%
same,growth inhibition,[4]; at 11.0 µM,6%
same,growth inhibition,[4]; at 33.0 µM,37%
same,growth inhibition,[4]; at 100.0 µM,61%
same,growth inhibition,[5]; at 1.2 µM,2%
same,growth inhibition,[5]; at 3.7 µM,-7%
same,growth inhibition,[5]; [17],0%
same,growth inhibition,[5]; at 11.0 µM,5%
same,growth inhibition,[5]; at 33.0 µM,64%
same,growth inhibition,[5]; [18],86% (active)
same,growth inhibition,[5]; at 50.0 µM,41%
same,growth inhibition,[5]; at 100.0 µM,91% (active)
same,growth inhibition,[6]; at 1.2 µM,-45%
same,growth inhibition,[6]; at 3.7 µM,-45%
same,growth inhibition,[6]; [17],-11%
same,growth inhibition,[6]; at 11.0 µM,-41%
same,growth inhibition,[6]; at 33.0 µM,-30%
same,growth inhibition,[6]; [18],39%
same,growth inhibition,[6]; at 50.0 µM,56.1%
same,growth inhibition,[6]; at 100.0 µM,8%
same,growth inhibition,[7]; at 1.2 µM,-21%
same,growth inhibition,[7]; at 3.7 µM,-37%
same,growth inhibition,[7]; at 11.0 µM,-36%
same,growth inhibition,[7]; at 33.0 µM,-23%
same,growth inhibition,[7]; at 100.0 µM,35%
same,growth inhibition,[8]; [17],-10%
same,growth inhibition,[8]; [18],29%
same,growth inhibition,[8]; at 50.0 µM,66.7%
same,growth inhibition,[9]; at 1.2 µM,-32%
same,growth inhibition,[9]; at 3.7 µM,-24%
same,growth inhibition,[9]; at 11.0 µM,-30%
same,growth inhibition,[9]; at 33.0 µM,-7%
same,growth inhibition,[9]; at 100.0 µM,37%
same,growth inhibition,[10]; [17],2%
same,growth inhibition,[10]; [18],60%
same,growth inhibition,[10]; at 50.0 µM,52.6%
same,growth inhibition,[11]; at 1.2 µM,-15%
same,growth inhibition,[11]; at 3.7 µM,-7%
same,growth inhibition,[11]; [17],5%
same,growth inhibition,[11]; at 11.0 µM,-6%
same,growth inhibition,[11]; at 33.0 µM,5%
same,growth inhibition,[11]; [18],50%
same,growth inhibition,[11]; at 50.0 µM,69%
same,growth inhibition,[11]; at 100.0 µM,44%
same,growth inhibition,[12]; at 1.2 µM,-57%
same,growth inhibition,[12]; at 3.7 µM,-45%
same,growth inhibition,[12]; at 11.0 µM,-51%
same,growth inhibition,[12]; at 33.0 µM,-23%
same,growth inhibition,[12]; at 100.0 µM,45%
same,growth inhibition,[13]; at 1.2 µM,-33%
same,growth inhibition,[13]; at 3.7 µM,-27%
same,growth inhibition,[13]; at 11.0 µM,-7%
same,growth inhibition,[13]; at 33.0 µM,53%
same,growth inhibition,[13]; at 100.0 µM,80% (active)
same,growth inhibition,[14]; at 1.2 µM,-43%
same,growth inhibition,[14]; at 3.7 µM,-35%
same,growth inhibition,[14]; at 11.0 µM,-40%
same,growth inhibition,[14]; at 33.0 µM,-29%
same,growth inhibition,[14]; at 100.0 µM,-13%
same,growth inhibition,[15]; [17],6%
same,growth inhibition,[15]; [18],78% (active)
same,growth inhibition,[15]; at 50.0 µM,65.9%
same,growth inhibition,[16]; at 1.2 µM,-24%
same,growth inhibition,[16]; at 3.7 µM,-23%
same,growth inhibition,[16]; at 11.0 µM,-10%
same,growth inhibition,[16]; at 33.0 µM,-8%
same,growth inhibition,[16]; at 100.0 µM,29%
